# Measured values as given in PubChem BioAssay (NCATS).
# Values joined by “and” are separate entries in the source; they are usually repeats but may differ in a detail not shown here. Equal entries are not always repeated. Inconclusive results are not listed. A number with no mark means an inactive call. Active and inactive are the calls of the source. Calls follow the shape of the dose curve; as a rule, active = well fitted curve in the direction sought with a large enough effect; inconclusive = small, poorly fitted or top-dose-only effect, or another doubt; inactive = no such curve, though single readings can be large; an effect the other way counts as inactive or inconclusive.
# Key:
# Tov112D = experiment: Primary qHTS to identify gynecologic anti-cancer compounds using libraries of approved drugs and bioactive compounds (AID 1345084); conditions: Gynecologic cancer cell panel viability, ATPlite luminescence, 48 h; series mostly up to 57.5 µM; also: nearly all actives have a fitted effect of over 55% in size
# Method in brief: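 Five-concentration response, 48 h; readout is ATP-driven luciferase luminescence.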
# [1] = Drug repurposing screens with cells derived from glioblastoma tumor samples (AID 1345199); conditions: GBM patient neurospheres viability, ATP luminescence, 48 h; also: nearly all actives have a fitted effect of over 40% in size
# Method in brief: (§1)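 Primary testing used CD133+ neurospheres from four GBM patients, seven concentrations, 48 h exposure and ATP-based viability; confirmation added three slower-growing patient lines.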
# astro = experiment: as above; conditions: viability, ATP luminescence, 48 h; series mostly up to 45.9 µM
# Method in brief: as §1
# [2] = at 46.1 µM (top of the series), tumour line C
# [3] = at 45.9 µM (top of the series), tumour line B
# [4] = at 45.9 µM (top of the series), tumour line D
# [5] = at 46 µM (top of the series), tumour line A
# % is scaled to controls: 0 for no effect and ±100 for the full control effect; potency is read from the fitted curve at half-maximal effect.
smiles,measurement,setting,value
C[C@H]1[C@H](/C=C/c2ccc(-c3ccccc3C#N)cn2)[C@@H]2[C@@H](C)OC(=O)[C@@H]2C[C@@H]1C,Potency,Tov112D,20 µM (active)
C=C(C=O)[C@]1(O)C[C@@]2(C)C(=CC1=O)C=C[C@H](OC(=O)/C=C/C=C/[C@H](C)CC)[C@@H]2C,Potency,Tov112D,inactive
CCCCCCCC(=O)CC[C@@H]1[C@@H](C/C=C\CCCC(=O)OC(C)C)[C@@H](O)C[C@H]1O,"activity, negative = cell killing",[1]; [2],-21.1%
same,Potency,[1]; tumour line A,11.2 µM (active)
same,Potency,[1]; tumour line D,15.8 µM (active)
Cc1cc(-n2c(=O)[nH]c(=O)n(C)c2=O)ccc1Oc1ccc(S(=O)(=O)C(F)(F)F)cc1,"activity, negative = cell killing",[1]; [3],-20.8%
same,Potency,[1]; tumour line C,20.6 µM (active)
CCCCCCCCCCCCCCCC(=O)O[C@@H]1CC(C)=C(/C=C/C(C)=C/C=C/C(C)=C/C=C/C=C(C)/C=C/C=C(C)/C=C/C2=C(C)C[C@@H](OC(=O)CCCCCCCCCCCCCCC)CC2(C)C)C(C)(C)C1,"activity, negative = cell killing",[1]; [3],-12.7%
same,Potency,[1]; tumour line A,11.2 µM (active)
C/C(=N\N=C(N)N)c1cc(NC(=O)CCCCCCCCC(=O)Nc2cc(/C(C)=N/N=C(N)N)cc(/C(C)=N/N=C(N)N)c2)cc(/C(C)=N/N=C(N)N)c1,Potency,Tov112D,inactive
C=CC(=O)N1CCCC(n2nc(-c3ccc(Oc4ccccc4)cc3)c3c(N)ncnc32)C1 (stereo unspecified),Potency,Tov112D,inactive
C=C1C(=O)O[C@H]2CC(=C)[C@H]3CC[C@@](C)(O)[C@@H]3CC12 (stereo partly specified),Potency,Tov112D,inactive
CC1(C)CC[C@]2(C(=O)O)CC[C@]3(C)C(=CCC4[C@@]5(C)C[C@@H](O)[C@H](O)C(CO)(CO)C5CC[C@]43C)C2[C@@H]1O (stereo partly specified),Potency,Tov112D,7.94 µM (active)
COc1cc2nc(N3CCN(C(=O)c4ccco4)C4CCCCC43)nc(N)c2cc1OC (stereo unspecified),Potency,Tov112D,inactive
Cc1[nH]c(/C=C2\C(=O)Nc3cc(-c4ccccc4)ccc32)c(C)c1CCC(=O)O,Potency,Tov112D,inactive
Cn1cc(-c2cnn3c(N)c(Br)c([C@@H]4CCCNC4)nc23)cn1,Potency,Tov112D,inactive
O=C(Nc1ccc(N2C(=O)[C@@H]3[C@H](C2=O)[C@@H]2C=C[C@H]3C2)c(Cl)c1)c1ccccn1,Potency,Tov112D,inactive
CCCC(CCC)C(=O)Nc1ccn([C@@H]2O[C@H](CO)[C@@H](O)C2(F)F)c(=O)n1,Potency,Tov112D,10 µM (active)
Cc1cc(Nc2ccccc2C(=O)O)ccc1Cl,"activity, negative = cell killing",[1]; [3],-5.77%
same,"activity, negative = cell killing",[1]; [4],-31.8%
same,"activity, negative = cell killing",[1]; [2],-18%
CN(C)CC1CCn2c(c(C3=C(c4cn(C)c5ccccc45)C(=O)NC3=O)c3ccccc32)C1 (stereo unspecified),Potency,Tov112D,inactive
Nc1ncnc(Nc2ccc(Cl)cc2)n1,"activity, negative = cell killing",[1]; [3],-4.5%
same,"activity, negative = cell killing",[1]; [4],-28%
same,"activity, negative = cell killing",[1]; [2],-9.25%
same,Potency,[1]; tumour line A,35.5 µM (active)
C/C=C(\C)C(=O)O[C@H]1C=C(CO)C(=O)[C@H](OC(C)=O)[C@H]1C(C)C,Potency,Tov112D,inactive
CCC(=O)Oc1ccc2c(c1)CC[C@@H]1[C@@H]2CC[C@]2(C)[C@@H](OC(=O)CC)CC[C@@H]12,"activity, negative = cell killing",[1]; [3],-0.785%
same,"activity, negative = cell killing",[1]; [4],-16.9%
same,"activity, negative = cell killing",[1]; [2],-12.6%
same,Potency,[1]; tumour line A,12.6 µM (active)
CC(=O)[C@@]1(O)CC[C@H]2[C@@H]3C=C(Cl)C4=CC(=O)CC[C@]4(C)[C@H]3CC[C@@]21C,"activity, negative = cell killing",[1]; [3],-7.69%
same,"activity, negative = cell killing",[1]; [4],-22.6%
same,"activity, negative = cell killing",[1]; [2],-23.8%
same,Potency,[1]; tumour line A,12.6 µM (active)
Cc1cc(C(C)Nc2ccccc2C(=O)O)c2nc(N3CCOCC3)cc(=O)n2c1 (stereo unspecified),Potency,Tov112D,inactive
C=C1/C(=C/C=C2\CCC[C@]3(C)[C@@H]([C@H](C)CC[C@@H](O)C(C)(C)O)CC[C@@H]23)C[C@@H](O)C[C@@H]1O,Potency,Tov112D,inactive
COc1cc(CCc2cc(NC(=O)c3ccc(N4CC(C)NC(C)C4)cc3)n[nH]2)cc(OC)c1 (stereo unspecified),Potency,Tov112D,inactive
C/C=C(/C)C(=O)O[C@H]1[C@H](OC(=O)/C(C)=C\C)[C@@]23C(CC1(C)C)[C@]1(CCC4[C@@]5(C)CC[C@H](O[C@@H]6O[C@H](C(=O)O)[C@@H](O)[C@H](O[C@@H]7O[C@H](CO)[C@H](O)[C@H](O)[C@H]7O[C@@H]7O[C@@H](C)[C@H](O)[C@@H](O)[C@H]7O[C@@H]7OC[C@@H](O)[C@H](O)[C@H]7O)[C@H]6O[C@@H]6O[C@H](CO)[C@H](O)[C@H](O)[C@H]6O)C(C)(C)C5CC[C@@]4(C)[C@]1(C)C[C@H]2O)O[C@H]3O (stereo partly specified),"activity change, negative = cytotoxicity",Tov112D,-22.5% [at 6.55 µM]
NC(=O)c1cnc(N[C@@H]2CCCC[C@H]2N)nc1Nc1cccc(-n2nccn2)c1,Potency,Tov112D,inactive
COc1cc(Br)c(S(=O)(=O)Nc2ccc(Cl)c(O[C@@H]3CCN(C)C3)c2)cc1OC,Potency,Tov112D,inactive
C=CC(=O)Nc1cc(-n2c(=O)ccc3cnc4ccc(-c5ccc(NS(C)(=O)=O)cc5)cc4c32)ccc1C,Potency,Tov112D,inactive
CC(=O)O[C@H]1CC[C@@]2(C)C(=CC[C@@H]3[C@@H]2CC[C@]2(C)C(c4cccnc4)=CC[C@@H]32)C1,"activity, negative = cell killing",[1]; [3],-19.3%
same,"activity, negative = cell killing",[1]; [2],-13.1%
same,Potency,[1]; tumour line A,11.2 µM (active)
Fc1ccc(-c2nc(C3CCNCC3)sc2-c2ccnc(NC3CC3)n2)cc1,Potency,Tov112D,inactive
CC1(C)S[C@@H]2[C@H](NC(=O)C(C(=O)Oc3ccc4c(c3)CCC4)c3ccccc3)C(=O)N2[C@H]1C(=O)O (stereo partly specified),"activity, negative = cell killing",[1]; [3],-10.7%
same,"activity, negative = cell killing",[1]; [4],-5.29%
same,"activity, negative = cell killing",[1]; [5],-6.42%
same,"activity, negative = cell killing",[1]; [2],7.9%
same,Potency,astro,inactive
O=C(Cn1cnnn1)N[C@@H]1C(=O)N2C(C(=O)O)=C(CSc3nncs3)CS[C@H]12,"activity, negative = cell killing",[1]; [3],-3.62% and -9.64%
same,"activity, negative = cell killing",[1]; [4],-5.02% and -0.39%
same,"activity, negative = cell killing",[1]; [5],-29.3%
same,"activity, negative = cell killing",[1]; [2],1.48% and -8.58%
same,Potency,astro,inactive
O=C(OCCO)c1ccccc1O,"activity, negative = cell killing",[1]; [3],-4.1%
same,"activity, negative = cell killing",[1]; [4],8.11%
same,"activity, negative = cell killing",[1]; [5],-21.4%
same,"activity, negative = cell killing",[1]; [2],-4.97%
same,Potency,astro,inactive
CCCC1([C@H](O)C/C=C/[C@H]2[C@H](O)CC(=O)[C@@H]2CCCCCCC(=O)OC)CCC1,"activity, negative = cell killing",[1]; [3],0.947%
same,"activity, negative = cell killing",[1]; [4],-12.7%
same,"activity, negative = cell killing",[1]; [2],-22%
same,Potency,[1]; tumour line A,20 µM (active)
same,Potency,astro,inactive
